In the library only some 27% were active in any assay of this set; here they are far more common.
CYP2C19 inh: inhibitors of human CYP2C19. P33261. CYP2C19 Supersomes, luciferin-H EGE luminescence, 30 min. inhibition, % at 5 µM. hit rate 21% among 96,000. AID 778;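 active = CYP2C19 inhibition above a set limit at 5 µM in the primary screen, cut at about 50% in these data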;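 note: plate controls were negative control wells for no effect and 2.5 mM tranylcypromine positive control for full effect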
CYP2C19 act: increases human CYP2C19 enzyme activity; P33261; recombinant CYP2C19, luciferin-H EGE luminescence; hits give high values; 0 = fully inhibited enzyme, 1 = untreated enzyme; activation factor at 5 µM; 96,000 tested, under 10 active; AID 1025;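 active = activation factor of at least 2 at 5 µM in the primary screen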;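 note: 0 = wells with 2.5 mM tranylcypromine and 1 = vehicle-only wells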
Pyk2 oligo antag: blocks oligomerization of human Pyk2 in cells. hit rate 0.83% among 99,000. z-score (the deposit names both 25 µM and 10 µM). Q293 cells, Pyk2 FERM NanoBiT luminescence; hits give low values. AID 1347419. Q14289;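 active = Z-score of -3 or lower, scaled per plate to the spread of control and sample wells; inactive = z-score above -3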;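 note: negative z-score means lost luminescence so less FERM oligomerization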
CYP2C9 inh: human CYP2C9 inhibition. hit rate 20% among 96,000. AID 777. CYP2C9 Supersomes, luciferin-H conversion, luminescence. inhibition, % at 5 µM. P11712;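 active = blocking of liver enzyme CYP2C9 beyond about 50% at 5 µM, limit read from the data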
CYP2C9 activ: activators of human CYP2C9. P11712. recombinant CYP2C9, luciferin-H conversion, luminescence; hits give high values; factor 1 = untreated enzyme, 0 = blocked. activation factor at 5 µM. hit rate 1.4% among 96,000. AID 1024;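 active = activation factor of 2 or more for CYP2C9 at a 5 µM dose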;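 note: 0 = sulfaphenazole-blocked wells and 1 = vehicle-only wells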
Cav32 inh: inhibitors of human Cav3.2 T-type calcium channel | Cav3.2-expressing cells, Fluo-4 calcium fluorescence FDSS; hits give low values | B-score at 10 µM | hit rate 4% among 100,000;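 active = single-dose well whose peak fluorescence ratio is a statistical outlier from its plate by either plate-standardised score or position-corrected B-score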
Active calls of the source: *; / = not tested or not shown.

SMILES	CYP2C19 inh	CYP2C19 act	Pyk2 oligo antag	CYP2C9 inh	CYP2C9 activ	Cav32 inh
O=C(CN(Cc1ccccc1)S(=O)(=O)c1ccccc1)N/N=C/c1ccccc1[N+](=O)[O-]	42.3	0.6	-0.22	65.1*	0.3	-1.93
COc1ccccc1CNC(=O)c1ccccc1N	52.6*	0.5	-0.58	15.3	0.8	-1.13
Cc1ccc(NC2=NCC(=O)N2Cc2ccc3c(c2)OCO3)cc1	88.3*	0.1	0.35	86.3*	0.1	-0.674
Cc1ccc(C(=O)NC(N2CCCC2)C(Cl)(Cl)Cl)cc1 (stereo not drawn)	69.0*	0.3	0.17	12.5	0.9	0.0904
CC1CC(C)CN(C(=O)CSCC(=O)Nc2nc(-c3cccs3)cs2)C1 (stereo not drawn)	40.3	0.6	/	84.2*	0.2	/
CCOC(=O)c1cc2occc2n1CC(=O)N1CCOCC1	8.9	0.9	0.15	-10.7	1.1	1.26
CC(C)(C)n1ncc2c(=O)n(CC(=O)Nc3ccc(Cl)cc3)cnc21	6.7	0.9	-1.33	25.7	0.7	-9.52*
CC(=O)NCCn1c(SCc2ccccc2F)nc2ccccc2c1=O	98.4*	0	-0.4	97.4*	0	-0.729
CCc1ccc(OCC(=O)NC(=S)Nc2ccc(S(=O)(=O)NC3CCCCC3)cc2)cc1	6.2	0.9	1.69	74.1*	0.3	-2.07
O=C(Nc1ccc(NC(=S)NC(=O)c2ccccc2Cl)cc1)c1cccc(Cl)c1	/	/	-0.82	/	/	0.0349
Cn1cnnc1Sc1cc(N2CCN(S(=O)(=O)c3ccc(Cl)c(Cl)c3)CC2)ccc1[N+](=O)[O-]	99.7*	0	-0.69	88.8*	0.1	0.0514
CN1CCN(C(=O)c2ccc3c(=O)n(CCc4ccccc4)c(=S)[nH]c3c2)CC1	/	/	0.39	/	/	/
Cc1cc(C)c(C#N)c(SCS(=O)Cc2ccc(Cl)cc2)n1 (stereo not drawn)	94.9*	0.1	-2.55	58.9*	0.4	-2.14
CCc1ccc(C(=O)CSc2ncn[nH]2)cc1	74.6*	0.3	-0.65	30.6	0.7	-0.382
Cc1cccc(-n2nnnc2SCc2csc(-c3ccccc3)n2)c1	/	/	-1.8	/	/	-3.27*
Cc1ccccc1NC(=O)Cc1cn(C)c2ccccc12	44.7	0.6	0.29	-195.8	3*	-0.155
CC(=O)Nc1ccc(OCC(=O)c2cc(C)ccc2C)cc1	33.4	0.7	0.6	-15.1	1.2	-0.319
Cc1cccc(NC(=O)Cn2cnc3ccccc3c2=O)c1C	8.1	0.9	0.22	10.5	0.9	1.45
Cc1c(-n2cc(C(=O)c3ccccc3O)cc(C#N)c2=O)c(=O)n(-c2ccccc2)n1C	4.4	1	0.42	7.2	0.9	/
Cc1ccc(S(=O)(=O)N2CCN(C(=O)CN3CCN(C)CC3)C2)cc1	0.5	1	-0.32	6.4	0.9	1.34
COc1ccc(C(=O)c2ccccc2)c2c(O)ccc(C(=O)c3ccccc3)c12	-28.9	1.3	-2.65	44.1	0.6	-1.08
COc1cccc(NC(=O)CNC(C)CCC(C)C)c1 (stereo not drawn)	79.2*	0.2	0.53	25.9	0.7	-1.87
COc1cccc(C2CC(C(F)(F)F)n3nc(C(=O)NCc4cccnc4)cc3N2)c1 (stereo not drawn)	-11.1	1.1	0.37	-24.0	1.2	-0.396
O=C(c1ccncc1)N1CCN(c2cccc(C(F)(F)F)c2)CC1	100.3*	0	0.03	92.1*	0.1	-0.032
CCC(CC)NC(=O)Cc1ccccc1[N+](=O)[O-]	25.7	0.7	-0.39	5.4	0.9	0.802
SMILES	CYP2C19 inh	CYP2C19 act	Pyk2 oligo antag	CYP2C9 inh	CYP2C9 activ	Cav32 inh
COc1cc2c(cc1NC(=O)CSc1nnc(Cc3cccs3)n1C)oc1ccccc12	15.1	0.8	-1.66	56.6*	0.4	-1.53
CO/N=C/NC(=O)C1=NOC(CNc2ncc(C(F)(F)F)cc2Cl)C1 (stereo not drawn)	74.8*	0.3	-0.45	5.8	0.9	-0.505
O=C(COC(=O)c1cc(-c2ccco2)nc2ccccc12)NCc1ccccc1	33.3	0.7	-0.24	61.3*	0.4	-2.79
CCOC(=O)CSC1=C(C#N)C(c2ccccc2OCC)C(C(=O)OCC)C(=O)N1 (stereo not drawn)	98.8*	0	-1.27	84.5*	0.2	-0.847
CN(C)CCNC(=O)C12CC3(C)CC(C)(CC(C)(C3)C1)C2	12.7	0.9	5.51	0.5	1	1.31
CCC(=O)NCCc1nc2ccccc2n1Cc1ccccc1	/	/	0.76	/	/	0.913
CCC(C)n1c(SCC(=O)NCc2ccco2)nnc1-c1cccc(S(=O)(=O)N2CCOCC2)c1 (stereo not drawn)	-5.9	1.1	1.34	19.5	0.8	0.198
COc1ccc(S(=O)(=O)N2CCN(S(=O)(=O)c3ccc4c(c3)OCCO4)CC2)cc1	1.5	1	0.07	4.2	1	0.108
COc1ccc(NC(=O)C(C)NS(=O)(=O)c2ccccc2)cc1Cl (stereo not drawn)	87.4*	0.1	0.73	34.2	0.7	-0.439
C/C(=N\NC(=O)c1cccc(S(=O)(=O)Nc2ccccc2Cl)c1)c1ccc(-n2ccnc2)cc1	99.1*	0	-0.14	100.0*	0	0.309
CCOc1ccc(N=c2oc3cc(O)ccc3cc2C(=O)NCC2CCCO2)cc1 (stereo not drawn)	-22.5	1.2	-1.93	42.3	0.6	0.195
O=C(CSc1nnc(CNc2ccccc2)o1)N1CCc2ccccc21	11.7	0.9	0.91	-10.0	1.1	0.415
CC(C)(NC(=O)N1CCOCC1)c1cccc(C(C)(C)NC(=O)N2CCOCC2)c1	/	/	0.53	/	/	-0.86
CCNC(=O)CSc1nc2ccccc2c(=O)n1OC	-24.7	1.2	-0.49	-6.8	1.1	0.796
CCOC(=O)C1CCN(C(=S)Nc2cccc(C)c2)CC1	95.7*	0	0.82	23.5	0.8	-0.0934
O=C(NCc1ccco1)c1cnn2c(C(F)F)cc(-c3ccccc3)nc12	1.4	1	-0.62	57.8*	0.4	0.304
CC1(C)Cc2c(c(-c3ccccc3)nc3[nH][nH]c(=O)c23)CO1	56.9*	0.4	-0.4	3.0	1	0.88
Cc1cc(C)c(S(=O)(=O)n2cnc3ccccc32)c(C)c1	-8.2	1.1	-0.02	-14.6	1.1	0.625
COc1ccc(C(=O)CSc2ncn[nH]2)cc1OC	29.1	0.7	0.15	-14.9	1.1	-0.582
CNc1nnc(CSc2nc3ccccc3s2)s1	/	/	-0.22	/	/	-0.125

Screens: PubChem BioAssay, several laboratories
